# Key:
# [1] = target: T1, Casein kinase II (Homo sapiens) (UniProt P67870+P68400+P19784); conditions: at 1 µM
# [2] = target: T1, Casein kinase II (Homo sapiens); conditions: at 10 µM
# [3] = target: Casein kinase II subunit alpha' (Homo sapiens) (UniProt P19784); conditions: at 1 µM
# [4] = target: Casein kinase II subunit alpha' (Homo sapiens) (UniProt P19784); conditions: at 10 µM
# [5] = target: Dual specificity protein kinase CLK2 (Homo sapiens) (UniProt P49760); conditions: at 1 µM
# [6] = target: Dual specificity protein kinase CLK2 (Homo sapiens) (UniProt P49760); conditions: at 10 µM
# [7] = target: Dual specificity protein kinase CLK3 (Homo sapiens) (UniProt P49761); conditions: at 1 µM
# Sequence of Dual specificity protein kinase CLK3 (Homo sapiens) (P49761 whole entry, looked up): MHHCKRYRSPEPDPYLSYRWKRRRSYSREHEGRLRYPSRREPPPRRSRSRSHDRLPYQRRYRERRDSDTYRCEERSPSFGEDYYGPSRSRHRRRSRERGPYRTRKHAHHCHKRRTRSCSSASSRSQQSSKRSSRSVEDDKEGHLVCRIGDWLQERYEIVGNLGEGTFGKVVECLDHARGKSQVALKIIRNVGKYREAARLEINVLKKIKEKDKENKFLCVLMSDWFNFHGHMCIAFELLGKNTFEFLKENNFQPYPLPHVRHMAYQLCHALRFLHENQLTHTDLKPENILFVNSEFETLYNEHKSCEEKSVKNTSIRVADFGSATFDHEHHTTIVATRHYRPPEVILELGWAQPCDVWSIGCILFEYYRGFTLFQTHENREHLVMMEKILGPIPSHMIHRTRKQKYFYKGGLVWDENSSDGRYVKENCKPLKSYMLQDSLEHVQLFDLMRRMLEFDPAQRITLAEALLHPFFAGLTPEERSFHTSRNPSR
# [8] = target: Dual specificity protein kinase CLK3 (Homo sapiens) (UniProt P49761); conditions: at 10 µM
# [9] = target: Tyrosine-protein kinase CSK (Homo sapiens) (UniProt P41240); conditions: at 1 µM
# Sequence of Tyrosine-protein kinase CSK (Homo sapiens) (P41240 2-450 limits assumed): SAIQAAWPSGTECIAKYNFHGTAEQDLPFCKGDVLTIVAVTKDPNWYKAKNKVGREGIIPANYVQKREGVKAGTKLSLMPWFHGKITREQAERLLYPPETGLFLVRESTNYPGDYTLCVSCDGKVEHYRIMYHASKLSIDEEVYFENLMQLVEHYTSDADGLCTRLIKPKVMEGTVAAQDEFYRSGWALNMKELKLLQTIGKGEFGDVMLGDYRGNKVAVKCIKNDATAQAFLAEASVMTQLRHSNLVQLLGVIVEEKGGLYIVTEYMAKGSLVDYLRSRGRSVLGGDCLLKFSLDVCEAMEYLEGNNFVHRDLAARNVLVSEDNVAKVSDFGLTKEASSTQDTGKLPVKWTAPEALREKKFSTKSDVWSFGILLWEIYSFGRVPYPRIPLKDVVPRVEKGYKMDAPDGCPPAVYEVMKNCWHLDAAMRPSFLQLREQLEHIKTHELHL
# [10] = target: Tyrosine-protein kinase CSK (Homo sapiens) (UniProt P41240); conditions: at 10 µM
# [11] = target: Calcium/calmodulin-dependent protein kinase type 1 (Homo sapiens) (UniProt Q14012); conditions: at 1 µM
# Sequence of Calcium/calmodulin-dependent protein kinase type 1 (Homo sapiens) (Q14012 whole entry, looked up): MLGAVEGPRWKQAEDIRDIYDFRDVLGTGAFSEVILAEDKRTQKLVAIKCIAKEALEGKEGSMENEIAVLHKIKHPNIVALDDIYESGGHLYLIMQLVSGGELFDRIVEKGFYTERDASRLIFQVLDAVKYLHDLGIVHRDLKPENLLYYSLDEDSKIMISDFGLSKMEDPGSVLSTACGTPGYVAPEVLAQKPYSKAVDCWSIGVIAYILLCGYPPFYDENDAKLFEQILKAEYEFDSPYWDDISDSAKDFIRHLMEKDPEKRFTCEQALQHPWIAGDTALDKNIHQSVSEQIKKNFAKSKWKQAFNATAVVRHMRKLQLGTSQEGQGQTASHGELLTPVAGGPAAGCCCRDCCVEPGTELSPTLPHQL
# [12] = target: Calcium/calmodulin-dependent protein kinase type 1 (Homo sapiens) (UniProt Q14012); conditions: at 10 µM
# [13] = target: Calcium/calmodulin-dependent protein kinase type II subunit beta (Homo sapiens) (UniProt Q13554); conditions: at 1 µM
# Sequence of Calcium/calmodulin-dependent protein kinase type II subunit beta (Homo sapiens) (Q13554 whole entry): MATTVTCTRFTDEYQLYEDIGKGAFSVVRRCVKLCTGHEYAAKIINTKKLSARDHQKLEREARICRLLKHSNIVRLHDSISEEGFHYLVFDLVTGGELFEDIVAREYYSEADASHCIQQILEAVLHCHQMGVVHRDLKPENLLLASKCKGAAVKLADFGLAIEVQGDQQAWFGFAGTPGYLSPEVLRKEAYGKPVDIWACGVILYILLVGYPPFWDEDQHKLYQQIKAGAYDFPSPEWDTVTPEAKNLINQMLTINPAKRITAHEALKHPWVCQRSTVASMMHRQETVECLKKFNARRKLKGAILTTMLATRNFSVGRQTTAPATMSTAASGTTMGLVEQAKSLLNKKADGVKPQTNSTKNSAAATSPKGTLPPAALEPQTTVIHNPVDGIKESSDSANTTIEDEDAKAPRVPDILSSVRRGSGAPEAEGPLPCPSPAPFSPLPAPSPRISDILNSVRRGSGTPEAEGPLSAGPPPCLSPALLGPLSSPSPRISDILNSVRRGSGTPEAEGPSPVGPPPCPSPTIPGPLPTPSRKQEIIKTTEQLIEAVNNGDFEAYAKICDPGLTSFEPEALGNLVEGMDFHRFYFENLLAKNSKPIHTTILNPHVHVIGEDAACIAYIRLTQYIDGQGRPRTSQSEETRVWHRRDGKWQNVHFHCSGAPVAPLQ
# [14] = target: Calcium/calmodulin-dependent protein kinase type II subunit beta (Homo sapiens) (UniProt Q13554); conditions: at 10 µM
# [15] = target: Calcium/calmodulin-dependent protein kinase type II subunit gamma (Homo sapiens) (UniProt Q13555); conditions: at 1 µM
# Sequence of Calcium/calmodulin-dependent protein kinase type II subunit gamma (Homo sapiens) (Q13555 whole entry): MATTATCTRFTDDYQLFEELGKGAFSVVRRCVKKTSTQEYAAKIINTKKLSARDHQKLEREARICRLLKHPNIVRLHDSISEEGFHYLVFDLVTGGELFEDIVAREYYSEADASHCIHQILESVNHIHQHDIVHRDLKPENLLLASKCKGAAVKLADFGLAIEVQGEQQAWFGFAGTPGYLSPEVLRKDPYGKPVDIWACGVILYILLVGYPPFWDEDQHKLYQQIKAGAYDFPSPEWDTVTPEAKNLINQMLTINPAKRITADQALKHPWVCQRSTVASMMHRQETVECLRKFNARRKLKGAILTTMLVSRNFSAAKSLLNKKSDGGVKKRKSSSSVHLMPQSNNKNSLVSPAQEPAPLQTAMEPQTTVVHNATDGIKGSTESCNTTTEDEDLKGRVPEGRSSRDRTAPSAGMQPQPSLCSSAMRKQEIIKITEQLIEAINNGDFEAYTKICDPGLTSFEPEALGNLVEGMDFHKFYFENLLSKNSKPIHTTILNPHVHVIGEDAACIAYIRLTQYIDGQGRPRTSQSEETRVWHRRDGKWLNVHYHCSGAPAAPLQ
# [16] = target: Calcium/calmodulin-dependent protein kinase type II subunit gamma (Homo sapiens) (UniProt Q13555); conditions: at 10 µM
# [17] = target: Calcium/calmodulin-dependent protein kinase type II subunit delta (Homo sapiens) (UniProt Q13557); conditions: at 1 µM
# Sequence of Calcium/calmodulin-dependent protein kinase type II subunit delta (Homo sapiens) (Q13557 whole entry): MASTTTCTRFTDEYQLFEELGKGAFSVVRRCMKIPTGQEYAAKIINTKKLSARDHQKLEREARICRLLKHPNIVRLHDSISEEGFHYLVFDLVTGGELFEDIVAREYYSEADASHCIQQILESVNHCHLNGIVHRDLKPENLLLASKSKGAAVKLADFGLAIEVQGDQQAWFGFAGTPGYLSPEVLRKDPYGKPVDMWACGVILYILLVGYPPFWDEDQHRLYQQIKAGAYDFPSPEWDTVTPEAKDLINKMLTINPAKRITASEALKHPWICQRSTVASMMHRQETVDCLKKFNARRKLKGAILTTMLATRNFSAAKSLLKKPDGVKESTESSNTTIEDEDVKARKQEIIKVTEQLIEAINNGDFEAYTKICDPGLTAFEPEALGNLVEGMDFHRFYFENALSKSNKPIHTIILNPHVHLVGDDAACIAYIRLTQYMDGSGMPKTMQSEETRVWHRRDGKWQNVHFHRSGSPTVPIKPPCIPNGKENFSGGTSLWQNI
# [18] = target: Calcium/calmodulin-dependent protein kinase type II subunit delta (Homo sapiens) (UniProt Q13557); conditions: at 10 µM
# [19] = target: T2, Calcium/calmodulin-dependent protein kinase type IV (Homo sapiens) (UniProt Q16566); conditions: at 1 µM
# T2 sequence (whole entry): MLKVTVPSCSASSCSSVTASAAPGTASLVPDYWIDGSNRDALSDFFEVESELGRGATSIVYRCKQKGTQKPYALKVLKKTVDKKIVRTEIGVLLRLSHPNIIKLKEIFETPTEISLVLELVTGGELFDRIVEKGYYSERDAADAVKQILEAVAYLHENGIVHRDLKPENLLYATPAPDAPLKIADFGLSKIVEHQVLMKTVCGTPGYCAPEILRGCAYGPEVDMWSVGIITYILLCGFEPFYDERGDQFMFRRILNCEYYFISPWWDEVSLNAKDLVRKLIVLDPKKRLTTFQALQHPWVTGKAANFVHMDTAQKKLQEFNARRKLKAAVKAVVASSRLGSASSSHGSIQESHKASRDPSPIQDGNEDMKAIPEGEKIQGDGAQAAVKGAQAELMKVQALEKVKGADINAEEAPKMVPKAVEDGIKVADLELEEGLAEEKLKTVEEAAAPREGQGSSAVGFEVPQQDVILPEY
# [20] = target: T2, Calcium/calmodulin-dependent protein kinase type IV (Homo sapiens); conditions: at 10 µM
# Sequence of Dual specificity protein kinase CLK2 (Homo sapiens) (P49760 whole entry, looked up): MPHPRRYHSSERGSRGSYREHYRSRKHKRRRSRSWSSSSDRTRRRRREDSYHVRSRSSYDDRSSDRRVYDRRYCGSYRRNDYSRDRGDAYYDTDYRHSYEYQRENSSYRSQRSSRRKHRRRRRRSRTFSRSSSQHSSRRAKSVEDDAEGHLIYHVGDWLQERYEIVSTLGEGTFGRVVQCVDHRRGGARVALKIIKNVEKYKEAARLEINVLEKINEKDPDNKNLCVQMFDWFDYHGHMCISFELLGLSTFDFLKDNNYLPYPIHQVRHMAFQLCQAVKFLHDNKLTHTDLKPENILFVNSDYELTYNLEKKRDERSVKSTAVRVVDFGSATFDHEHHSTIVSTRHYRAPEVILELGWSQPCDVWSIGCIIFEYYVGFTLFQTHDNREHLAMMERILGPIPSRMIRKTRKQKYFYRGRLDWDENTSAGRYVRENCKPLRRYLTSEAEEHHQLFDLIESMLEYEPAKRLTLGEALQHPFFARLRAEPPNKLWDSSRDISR
# T1 sequence (P19784 whole entry, looked up): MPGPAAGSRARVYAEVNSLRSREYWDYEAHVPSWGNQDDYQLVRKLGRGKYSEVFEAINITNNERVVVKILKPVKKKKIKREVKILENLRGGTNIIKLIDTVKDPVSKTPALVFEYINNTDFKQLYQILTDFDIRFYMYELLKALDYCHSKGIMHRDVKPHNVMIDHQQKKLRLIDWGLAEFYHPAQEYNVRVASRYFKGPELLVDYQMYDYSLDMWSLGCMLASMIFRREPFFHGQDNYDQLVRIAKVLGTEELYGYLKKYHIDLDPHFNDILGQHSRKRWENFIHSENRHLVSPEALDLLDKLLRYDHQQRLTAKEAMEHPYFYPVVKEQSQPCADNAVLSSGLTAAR
# T1 sequence (P67870 whole entry, looked up): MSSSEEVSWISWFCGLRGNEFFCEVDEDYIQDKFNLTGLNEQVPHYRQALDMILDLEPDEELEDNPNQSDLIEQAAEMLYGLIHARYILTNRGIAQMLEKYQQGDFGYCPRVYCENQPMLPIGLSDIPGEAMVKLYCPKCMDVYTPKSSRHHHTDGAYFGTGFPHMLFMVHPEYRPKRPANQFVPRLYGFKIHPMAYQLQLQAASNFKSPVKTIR
# T1 sequence (P68400 whole entry, looked up): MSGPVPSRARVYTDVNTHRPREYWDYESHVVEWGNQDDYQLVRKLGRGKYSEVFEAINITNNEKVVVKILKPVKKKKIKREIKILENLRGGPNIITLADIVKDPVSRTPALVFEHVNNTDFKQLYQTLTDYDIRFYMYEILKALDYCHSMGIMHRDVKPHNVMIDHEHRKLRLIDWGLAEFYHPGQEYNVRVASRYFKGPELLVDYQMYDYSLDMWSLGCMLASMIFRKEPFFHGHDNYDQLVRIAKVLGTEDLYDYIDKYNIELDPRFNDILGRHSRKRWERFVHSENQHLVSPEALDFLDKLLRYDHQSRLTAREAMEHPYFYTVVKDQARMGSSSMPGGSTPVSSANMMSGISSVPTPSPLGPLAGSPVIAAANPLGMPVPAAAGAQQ
# Sequence of Casein kinase II subunit alpha' (Homo sapiens) (P19784 whole entry, looked up): as the sequence (P19784 whole entry, looked up) above
SMILES,residual activity [1],residual activity [2],residual activity [3],residual activity [4],residual activity [5],residual activity [6],residual activity [7],residual activity [8],residual activity [9],residual activity [10],residual activity [11],residual activity [12],residual activity [13],residual activity [14],residual activity [15],residual activity [16],residual activity [17],residual activity [18],residual activity [19],residual activity [20]
O=C1c2ccccc2-[n+]2ccc3c([nH]c4ccccc43)c21,87%,71%,104%,85%,114%,103%,79%,72%,86%,88%,81%,68%,92%,76%,103%,78%,95%,81%,102%,93%
Cc1ccc(NC2=CC(=O)c3sc(C)nc3C2=O)cc1,100%,101%,100%,107%,111%,109%,95%,88%,98%,95%,92%,74%,89%,81%,104%,98%,95%,98%,113%,96%
Nc1ccc2ncnc(NCCc3ccc(Oc4ccccc4)cc3)c2c1,100%,101%,109%,100%,87%,69%,94%,92%,118%,91%,107%,87%,72%,43%,24%,11%,31%,14%,108%,106%
CCN(CC)CCCCN1c2ccccc2Oc2ccc(Cl)cc21,104%,103%,137%,101%,117%,127%,89%,92%,113%,102%,107%,89%,106%,93%,111%,97%,112%,112%,126%,118%
O=C(O)c1ccc2c3c1cccc3c(=O)n1c3ccccc3nc21,22%,-4%,18%,4%,77%,27%,77%,32%,102%,88%,108%,117%,88%,51%,88%,31%,80%,31%,94%,21%
O=C(Nc1cccc(Nc2nccc(Nc3cccc(C(F)(F)F)c3)n2)c1)C1CC1,75%,109%,108%,72%,71%,82%,76%,9%,115%,100%,86%,31%,100%,38%,76%,12%,66%,19%,84%,62%
O=Nc1c(-c2c(O)[nH]c3ccccc23)[nH]c2ccccc12,112%,78%,102%,58%,14%,4%,79%,54%,101%,78%,72%,21%,33%,11%,12%,1%,10%,2%,66%,10%
Nc1n[nH]c2nnc(-c3c(-c4ccccc4)nn4ccccc34)cc12,98%,85%,101%,92%,98%,84%,84%,90%,107%,103%,101%,79%,93%,80%,103%,92%,94%,93%,95%,64%
O=C1Nc2cc(Br)ccc2/C1=C1/Nc2ccccc2/C1=N\O,94%,86%,94%,57%,92%,74%,79%,54%,94%,89%,59%,12%,15%,8%,3%,2%,1%,2%,59%,73%
CCOc1cc2ncnc(Nc3cccc(Br)c3)c2cc1OCC,89%,104%,113%,95%,102%,68%,92%,59%,95%,66%,107%,84%,91%,64%,82%,40%,85%,38%,97%,93%
Cn1cc(/C=C2\C(=O)Nc3ccc(S(N)(=O)=O)cc32)c2ccccc21,79%,111%,124%,80%,35%,14%,45%,-3%,114%,92%,54%,12%,65%,58%,23%,-1%,23%,7%,120%,62%
NC(=O)c1ccc2[nH]c(-c3ccc(Oc4ccc(Cl)cc4)cc3)nc2c1,100%,92%,92%,102%,101%,104%,89%,82%,105%,102%,94%,92%,87%,43%,92%,58%,91%,61%,108%,108%
CN(C)c1ccc(/C=C2\C(=O)Nc3ccccc32)cc1,87%,108%,115%,96%,86%,48%,77%,13%,116%,119%,122%,116%,101%,76%,92%,46%,89%,35%,87%,89%
Cc1ccc(S(=O)(=O)/C=C/C#N)cc1,116%,98%,114%,103%,110%,112%,96%,96%,116%,105%,95%,77%,101%,88%,103%,94%,104%,107%,108%,86%
